Reference: the supplement of paper PMC13380429

Test system: Vero E6 infected with SARS-CoV-2
Experiment: inhibition of SARS-CoV-2 cytopathic effect; higher = more antiviral protection, active = above 15
Settings: 48 h

Measured: inhibition of SARS-CoV-2 cytopathic effect

COc1c(O[C@@H]2O[C@H](CO)[C@@H](O)[C@H](O)[C@H]2O)cc2c(c1OC)-c1ccc(SC)c(=O)cc1[C@@H](NC(C)=O)CC2 [thiocolchicoside]
inactive: 1 nM 0.08% | 8.33 nM 2.05% | 100 nM -0.7% | 833.33 nM -5.51% | 10000 nM -3.66%

O=c1c2ccccc2oc2ccccc12 [xanthone]
inactive: 1 nM 1.22% | 8.33 nM 1.53% | 100 nM 1.84% | 833.33 nM -0.86% | 10000 nM -3.12%

O=C(O)c1nn(Cc2ccc(Cl)cc2Cl)c2ccccc12 [lonidamine]
inactive: 1 nM -0.69% | 8.33 nM 0.67% | 100 nM 0.81% | 833.33 nM 1.31% | 10000 nM -0.94%

CCOC(=O)Nc1cc(-c2ccc(C)c(NS(C)(=O)=O)c2)nn2c(C)nnc12 [bromosporine]
inactive: 1 nM -4.03% | 8.33 nM -0.62% | 100 nM -0.65% | 833.33 nM -0.48% | 10000 nM -19.3%

CCc1c(C(=O)NCCc2ccc(N3CCCCC3)cc2)[nH]c2ccc(Cl)cc12
inactive: 1 nM 1.1% | 8.33 nM 2.93% | 100 nM 4.96% | 833.33 nM 2.28% | 10000 nM -2.19%

CC(=O)S[C@@H]1CC2=CC(=O)CC[C@]2(C)[C@H]2CC[C@@]3(C)[C@@H](CC[C@@]34CCC(=O)O4)[C@H]12 [spironolactone]
inactive: 1 nM -0.66% | 8.33 nM -0.55% | 100 nM -0.37% | 833.33 nM 3.98% | 10000 nM 6.39%

NC(=S)N/N=C/c1ncccc1N [triapine]
inactive: 1 nM 2.87% | 8.33 nM -0.48% | 100 nM 4.4% | 833.33 nM 3.25% | 10000 nM -6.06%

OB1OCc2cc(F)ccc21 [tavaborole]
inactive: 1 nM -0.98% | 8.33 nM 1.46% | 100 nM -1.21% | 833.33 nM 2.11% | 10000 nM -2.53%

Cc1cc(C(C)(C)CC(C)(C)C)ccc1OCCOCC[N+](C)(C)Cc1ccccc1 [methylbenzethonium-chloride]
inactive: 1 nM -1.31% | 8.33 nM -1.52% | 100 nM -3.07% | 833.33 nM -0.46% | 10000 nM -4.8%

C[C@]12CC[C@H](O)CC1=CC[C@@H]1[C@@H]2CC[C@]2(C)C(c3cccnc3)=CC[C@@H]12 [Abiraterone (CB-7598)]
inactive: 1 nM 2.77% | 8.33 nM 5.09% | 100 nM 3.28% | 833.33 nM 2.56% | 10000 nM 1.88%

CC(C)c1nc(CN(C)C(=O)N[C@H](C(=O)N[C@@H](Cc2ccccc2)C[C@H](O)[C@H](Cc2ccccc2)NC(=O)OCc2cncs2)C(C)C)cs1 [ritonavir]
inactive: 1 nM 0.04% | 8.33 nM 0.25% | 100 nM -0.08% | 833.33 nM 3.37% | 10000 nM 0.85%

COc1ccc(C2(CNC(=O)c3ccc(NC(=O)c4ccco4)cc3)CCOCC2)cc1
inactive: 1 nM 1.26% | 8.33 nM 1.21% | 100 nM -2.16% | 833.33 nM -1.65% | 10000 nM -2.44%

CC#CCn1c(N2CCC[C@@H](N)C2)nc2c1c(=O)n(Cc1nc(C)c3ccccc3n1)c(=O)n2C [linagliptin]
inactive: 1 nM 0.74% | 8.33 nM -3.62% | 100 nM -0.93% | 833.33 nM -3.72% | 10000 nM -11.3%

COC(=O)C1=C(C)NC(C)=C(C(=O)OCCN(C)Cc2ccccc2)C1c1cccc([N+](=O)[O-])c1 (stereo not given) [nicardipine]
inactive: 1 nM 0.9% | 8.33 nM 0.28% | 100 nM 0.23% | 833.33 nM -0.11% | 10000 nM -1.36%

CC(C)(C)c1cc(/C=C(\C#N)C(N)=S)cc(C(C)(C)C)c1O [tyrphostin-AG-879]
inactive: 1 nM -1.49% | 8.33 nM -0.31% | 100 nM -1.98% | 833.33 nM 5.42% | 10000 nM 8.93%

Cc1ccc(S(=O)(=O)NC(=O)NN2CCCCCC2)cc1 [tolazamide]
inactive: 1 nM 1.07% | 8.33 nM -0.36% | 100 nM 0.85% | 833.33 nM 1.43% | 10000 nM 2.51%

NS(=O)(=O)c1cc(C2(O)NC(=O)c3ccccc32)ccc1Cl (stereo not given) [chlorthalidone]
inactive: 1 nM -0.87% | 8.33 nM -0.18% | 100 nM 4.69% | 833.33 nM -3.83% | 10000 nM -3.63%
